# In PubChem BioAssay (NCI):
# The panel holds about 79,000 compounds, 15% with a hit somewhere; the sample as a whole holds those more often. Activity calls are given as the source filed them. Rule as the data show it: active = growth inhibition above about 70%; inactive = the rest.
# Experiment: NCI Yeast Anticancer Drug Screen. Data for the sgs1 mgt1 strain (AID 161);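 also: 0% = growth of cultures given vehicle only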
# Conditions: S. cerevisiae sgs1 mgt1 strain, at 50.0 µM, active compounds read high
# In short: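 Inhibition of yeast growth, normalised to vehicle-treated controls, is reported for a strain bearing genetic alterations in DNA damage repair.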
row,SMILES,growth inhibition
1,CCOC(=O)c1ccc(C(C)(C)C)cc1,2.5% (inactive)
2,Cc1cc(NC(=O)c2ccccc2)c(Cl)cc1N,-11.9% (inactive)
3,CC(C)(C)[Si](C)(C)OCC1OC(n2cnc3c(N)ncnc32)CC1OS(C)(=O)=O (stereo unspecified),0.75% (inactive)
4,CCCCCCCCNC(=O)C(C)C,-2.15% (inactive)
5,O=C1C=C[C@H](O)[C@@]2(CO)O[C@@H]12,-14.5% (inactive)
6,CCOC(=O)N[C@H]1CCc2cc(OC)c(OC)c(OC)c2-c2ccc(SC)c(=O)cc21,16.2% (inactive)
7,Cc1cccc(C)c1NC(=S)/N=C\c1c(O)[nH]c(=O)[nH]c1=O,-32.3% (inactive)
8,Nc1ccc2ccccc2c1-c1c(N)ccc2ccccc12,-2.05% (inactive)
9,CN(C)Cc1ccccn1,-4.25% (inactive)
10,CN(C)c1ccc2nc3ccc(=[N+](C)C)cc-3oc2c1,-27.7% (inactive)
11,N#Cc1ccc(OC(=O)Nc2cc(Cl)cc(Cl)c2)cc1,-3.65% (inactive)
12,CCOC(=O)c1cc(Cl)c(O)c(Cl)c1,1.4% (inactive)
13,COc1cc(N)c2ncccc2c1Cl,24.4% (inactive)
14,Cc1ccc(OC(=O)c2ccccc2)cc1,-18.6% (inactive)
15,N#CC1(O)CCCCC1,14.7% (inactive)
16,CS(=O)CC(=N\O)/C(CS(C)=O)=N\O (stereo unspecified),4.5% (inactive)

# Experiment: NCI Yeast Anticancer Drug Screen. Data for the bub3 strain (AID 167)
# Conditions: S. cerevisiae bub3 mutant strain, at 50.0 µM, active compounds read high
# In short: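 Screening used yeast with an engineered genetic alteration affecting cell cycle control. Compound-exposed cultures were compared with vehicle cultures, and reduced growth was taken as inhibition.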
row,SMILES,growth inhibition
1,Cc1ccc(C(C)C)c(OCC(=O)O)c1,-6.85% (inactive)
2,CSc1nc2[nH]ncc2c(=O)[nH]1,-3.05% (inactive)
3,COc1ccc(C)cc1NC(=O)SC(C)C,18.4% (inactive)
4,Oc1cc(O)c2c(c1)O[C@H](c1ccc(O)c(O)c1)[C@@H](O)C2,-6.45% (inactive)
5,Oc1cc2ccccc2c(-c2c(O)c(O)cc3ccccc23)c1O,87% (active)
6,NC(CO)(CO)c1ccccc1,17.5% (inactive)
7,C=C1SC(=Nc2c(C)cccc2C)N(c2nc(Cl)nc(Cl)n2)C12CCCCC2,10.9% (inactive)
8,CC1=CC(=Nc2ccc(N(C)C)cc2)C=C(C)C1=O,20.2% (inactive)
9,CCC(C)C1CCC(O)CC1 (stereo unspecified),24.2% (inactive)
10,Cc1cc2nc(C)c(C)nc2cc1C,-25.7% (inactive)
11,CC(=O)c1cccs1,-3.35% (inactive)
12,CN(C)c1ccc(O)c2c1CC1CC3C(N(C)C)C(=O)C(C(N)=O)=C(O)C3(O)C(=O)C1=C2O (stereo unspecified),3.6% (inactive)
13,Nc1cc2ccccc2c(O)c1O,38% (inactive)
14,CC1(C)CC(=O)C=C(N)C1,-4.7% (inactive)
15,COc1ccc2c(c1)Nc1ccccc1S2,-14.6% (inactive)
16,CSCCC(NC(=O)C(Cl)Cl)C(=O)O (stereo unspecified),17% (inactive)
17,CCOC(=O)c1ccc(C(C)(C)C)cc1,0.4% (inactive)
18,Cc1cc(NC(=O)c2ccccc2)c(Cl)cc1N,-21% (inactive)
19,CC(C)(C)[Si](C)(C)OCC1OC(n2cnc3c(N)ncnc32)CC1OS(C)(=O)=O (stereo unspecified),5.3% (inactive)
20,O=C1C=C[C@H](O)[C@@]2(CO)O[C@@H]12,-13.7% (inactive)
21,Cc1cccc(C)c1NC(=S)/N=C\c1c(O)[nH]c(=O)[nH]c1=O,-46.1% (inactive)
22,Nc1ccc2ccccc2c1-c1c(N)ccc2ccccc12,0.75% (inactive)
23,CN(C)Cc1ccccn1,-13.4% (inactive)
24,CN(C)c1ccc2nc3ccc(=[N+](C)C)cc-3oc2c1,6.1% (inactive)
25,N#Cc1ccc(OC(=O)Nc2cc(Cl)cc(Cl)c2)cc1,-4% (inactive)
26,CCOC(=O)c1cc(Cl)c(O)c(Cl)c1,3.25% (inactive)
27,COc1cc(N)c2ncccc2c1Cl,-7.3% (inactive)
28,Cc1ccc(OC(=O)c2ccccc2)cc1,-8.6% (inactive)
29,N#CC1(O)CCCCC1,17.9% (inactive)
30,CS(=O)CC(=N\O)/C(CS(C)=O)=N\O (stereo unspecified),-2.8% (inactive)
